We go through seven molecules from PubChem BioAssay (Tox21).

The structures appear in SMILES notation. Values without a mark were called inactive. Records with an inconclusive call do not appear. Activity calls are given as the source filed them. Unless noted, calls come from the whole dose curve; as a rule, active = well fitted curve in the direction sought with a large enough effect in the repeat runs; inconclusive = weak or mixed curves; inactive = no such curve, though single readings can be large; an effect the other way counts as inactive or inconclusive.

Assay [1] can be described thus: qHTS assay to identify small molecule agonists of the estrogen related receptor signaling pathway with the pleiotropic PPARgamma coactivator (PGC) (AID 1224823). Note: potency is the fitted concentration of half-maximal effect. The method, boiled down:
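Luminescence readout (One-Glo, 30 min RT) from PGC/ERR cell line treated 18 h at 37 C with pin-tool-delivered DMSO compound solutions; cells plated 6 h before dosing. Quantitative HTS format.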

Assay [2] deals with Luciferin 4-monooxygenase (Photinus pyralis) (UniProt P08659). In words: qHTS assay to identify small molecule inhibitors of firefly luciferase (AID 1224835). Note: nearly all actives have a fitted effect of over 25% in size. Note: potency is the fitted concentration of half-maximal effect. A digest of the protocol:
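Biochemical qHTS: compounds run as interplate titrations against purified firefly enzyme, with D-luciferin and ATP each at its KM concentration. Light output recorded by CCD imaging.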
For orientation: Quantitative high-throughput screening tests each substance at several concentrations.

Assay [3] in a line: qHTS assay to identify small molecule agonists of the constitutive androstane receptor (CAR) signaling pathway - cell viability counter screen (AID 1224836). Note: nearly all actives have a fitted effect of over 45% in size. Note: potency is the fitted concentration of half-maximal effect. A digest of the protocol: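 Multiplexed viability check: HepG2-CYP2B6-hCAR cells, 15-point compound dosing, 0.75 uM PK11195 final, 23 h at 37 C, CellTiter-Fluor fluorescence.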
The target in assay [4] is Nuclear receptor subfamily 1 group I member 3 (Homo sapiens) (UniProt Q14994). The assay can be described thus: qHTS assay to identify small molecule antagonists of the constitutive androstane receptor (CAR) signaling pathway (AID 1224838).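 Note: HepG2 cells stably expressing hCAR with CYP2B6 luciferase reporter stimulated by CITCO; nearly all actives have a fitted effect of over 40% in size.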 A digest of the protocol:
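Antagonism measured as luciferase signal (ONE-Glo, 30 min, room temperature) in CAR-stimulated cells: HepG2-CYP2B6-hCAR double-stable line exposed 24 hr at 37 C to compound in a 15-point series plus 50 nM CITCO.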

A short description of assay [5]: qHTS assay to identify small molecule antagonists of the estrogen related receptor signaling pathway with the pleiotropic PPARgamma coactivator (PGC) from Tox21 10K library - cell viability counter screen (AID 1224840; active = well fitted cell-killing curve with a large enough effect in the repeat runs, not every such curve was filed as active; note: nearly all actives have a fitted effect of over 40% in size; note: potency is the fitted concentration of half-maximal effect). The method, boiled down: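 Counter-screen for cytotoxicity: after 17.5 h compound exposure at 37 C, CellTiter-Fluor reagent added to PGC/ERR cells for 30 min and fluorescence read. Cells were seeded at 2,000 per well 6 h before dosing.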

Assay [6] can be described thus: qHTS assay to identify small molecule antagonists of the estrogen related receptor signaling pathway with the pleiotropic PPARgamma coactivator (PGC) from Tox21 10K library (AID 1224841; call rule not given here; note: actives are mostly falling curves and most rising ones were filed inactive; nearly all actives have a fitted effect of over 50% in size; note: potency is the fitted concentration of half-maximal effect). The method, boiled down: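 Luminescence (One-Glo, 30 min at room temperature) after 18 h compound treatment at 37 C of PGC/ERR reporter cells plated at 2,000 cells/well and settled 6 h beforehand.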

Assay [7] in a line: qHTS assay to identify small molecule agonists of the estrogen related receptor signaling pathway with the pleiotropic PPARgamma coactivator (PGC) from Tox21 10K library (AID 1224842). Note: nearly all actives have a fitted effect of over 15% in size. Note: potency is the fitted concentration of half-maximal effect. The method, boiled down: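 PGC/ERR reporter cell line, 2,000 cells per well, incubated 6 h at 37 C before 23 nL compound in DMSO was added. After 18 h at 37 C, One-Glo luminescence read following 30 min at room temperature.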

Assay [8] addresses Thyrotropin receptor (Homo sapiens) (UniProt P16473). In words: qHTS assay to identify small molecule agonists of the thyroid stimulating hormone receptor (TSHR) signaling pathway (AID 1224843; calls by dose curve; note: nearly all actives have a fitted effect of over 45% in size). The method, boiled down: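 HEK293/TSHR, 800 cells/well; cpd 30 min RT; add cAMP-d2 + anti-cAMP-cryptate, 1 h RT; fluorescence read on plate reader. 15-pt titration, n=3.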
Assay [9] can be described thus: qHTS assay to identify small molecule agonists of the hypoxia (HIF-1) signaling pathway (AID 1224846; active = well fitted activation curve with a large enough effect in the signal ratio in the repeat runs, not every such curve was filed as active; the % refers to the signal ratio). A digest of the protocol: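 Compounds added to ME-180 cells carrying hypoxia-response-element beta-lactamase reporter (0.5% dialyzed FBS, 5 h preplating), 17 h at 37C; agonist activity detected by CCF4-AM B/G FRET read-out.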
Assay [10] can be described thus: qHTS assay to identify small molecule agonists of H2AX - cell viability counter screen (AID 1224847; calls by dose curve; note: nearly all actives have a fitted effect of over 30% in size; note: potency is the fitted concentration of half-maximal effect). A digest of the protocol: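 After overnight plating of 1000 CHO-K1 cells per well, a 15-concentration compound series was applied for 3 hr at 37C. Luminescence from CellTiter-Glo, read following 30 min at room temperature, reflected cell viability.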
Assay [11] is described as follows: qHTS assay to identify small molecule antagonists of the estrogen related receptor (ERR) signaling pathway from Tox21 library (AID 1224848). Note: nearly all actives have a fitted effect of over 50% in size. Note: potency is the fitted concentration of half-maximal effect. A digest of the protocol:
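Compounds dissolved in DMSO are pin-transferred onto ERR reporter cells (2,000 per well) that have settled for 6 h at 37 C. Plates then incubate 18 h at 37 C before ONE-Glo luciferase reagent and a luminescence read 30 min later.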

Assay [12] can be described thus: qHTS assay to identify small molecule agonists of the estrogen related receptor (ERR) signaling pathway from Tox21 library (AID 1224849; calls by dose curve; note: nearly all actives have a fitted effect of over 15% in size). To be noted: ERR reporter cell line, ONE-Glo luciferase, 18 h; at 92.4 µM (top of the series) unless noted. A digest of the protocol: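 Luminescent agonist read-out (One-Glo, 30-minute room-temperature incubation) following 18-hour compound treatment at 37 C of the ERR cell line, which had been plated 6 hours before dosing.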

A short description of assay [13]: qHTS RealTime-Glo MT Cell Viability Assay in HepG2 cells - 24 hour (AID 1224867). Note: nearly all actives have a fitted effect of over 50% in size. Note: potency is the fitted concentration of half-maximal effect. The method, boiled down:
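Luminescence read-out: viable HepG2 cells reduce a prosubstrate to a NanoLuc substrate, giving a signal proportional to live cell number. Reads taken at 0, 8, 16, 24, 32 and 40 h of compound exposure at 37 C.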

The nature of assay [14]: qHTS RealTime-Glo MT Cell Viability Assay in HEK293 cells - 32 hour (AID 1224868). Note: nearly all actives have a fitted effect of over 50% in size. Note: potency is the fitted concentration of half-maximal effect. A digest of the protocol:
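Nonlytic real-time viability readout: viable cells convert prosubstrate to NanoLuc substrate, giving luminescence proportional to live cell number. HEK293, 600 cells/well, compound added after 5 h, continuous culture at 37 C.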

The nature of assay [15]: A CellTox Green Cytotoxicity Assay to monitor cytotoxicity in HEK293 cells - 0 hour (AID 1224869). Note: nearly all actives have a fitted effect of over 50% in size. A digest of the protocol: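 Fluorescence from a DNA-binding dye excluded by viable cells was measured repeatedly in the same HEK293 wells (600 cells/well) during continuous compound exposure at 37 C. Each assay gives one read point: 0, 8, 16, 24, 32 or 40 h.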
Assay [16] can be described thus: qHTS assay to identify small molecule antagonists of the estrogen related receptor (ERR) signaling pathway from Tox21 library - cell viability counter screen (AID 1224834). Note: nearly all actives have a fitted effect of over 30% in size. Note: potency is the fitted concentration of half-maximal effect. The method, boiled down:
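CellTiter-Fluor fluorescence, read after 30 min at 37 C, measures viability of ERR cells. Cells plated at 2,000/well and incubated 6 h before pin-tool compound addition, then exposed 17.5 hours at 37 C.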

Assay [17] can be described thus: qHTS assay to identify small molecule antagonists of the constitutive androstane receptor (CAR) signaling pathway - cell viability counter screen (AID 1224837). Note: nearly all actives have a fitted effect of over 45% in size. Note: potency is the fitted concentration of half-maximal effect. The method, boiled down:
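Cytotoxicity counter-screen: CellTiter-Fluor fluorescence after 23 h compound exposure (15-point qHTS) in double-stable HepG2-CYP2B6-hCAR cells, with 50 nM CITCO added.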

For assay [18], the target named is Nuclear receptor subfamily 1 group I member 3 (Homo sapiens) (UniProt Q14994). The assay can be described thus: qHTS assay to identify small molecule agonists of the constitutive androstane receptor (CAR) signaling pathway (AID 1224839).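 For activation: HepG2 cells stably carrying human CAR and a CYP2B6 luciferase reporter.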 Note: nearly all actives have a fitted effect of over 15% in size. Note: potency is the fitted concentration of half-maximal effect. The method, boiled down: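 Using human hepatoma HepG2 cells engineered with hCAR and a CYP2B6-2.2kb reporter, 15-concentration compound series were incubated 24 h alongside PK11195 at 0.75 uM final, with luminescence quantified afterwards.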

The nature of assay [19]: qHTS assay to identify small molecule agonists of the hypoxia (HIF-1) signaling pathway - cell viability counter screen (AID 1224844; calls by dose curve; note: nearly all actives have a fitted effect of over 50% in size; note: potency is the fitted concentration of half-maximal effect). The method, boiled down: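 Cytotoxicity measured by CellTiter-Glo ATP luminescence in the wells also read for beta-lactamase signal. Cells were HRE-bla ME-180 (2,000/well, 0.5% dialyzed FBS), exposed to compounds for 17 h at 37C.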
A short description of assay [20]: qHTS assay to identify small molecule agonists of H2AX (AID 1224845; active = well fitted activation curve with a large enough effect in the signal ratio in the repeat runs, not every such curve was filed as active; the % refers to the signal ratio). A digest of the protocol: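 Wild-type CHO-K1 cells, plated overnight, exposed 3hr at 37C to 15 concentrations (0.76% DMSO final). Lysed, then HTRF anti-pH2AX (S139) cryptate and anti-H2AX-d2 antibodies, 24 hr room temperature; 665/620 nm emission read.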
% is set by controls: 0 for no effect and ±100 for the full control effect.

Sequence of Nuclear receptor subfamily 1 group I member 3 (Homo sapiens) (Q14994 whole entry, looked up): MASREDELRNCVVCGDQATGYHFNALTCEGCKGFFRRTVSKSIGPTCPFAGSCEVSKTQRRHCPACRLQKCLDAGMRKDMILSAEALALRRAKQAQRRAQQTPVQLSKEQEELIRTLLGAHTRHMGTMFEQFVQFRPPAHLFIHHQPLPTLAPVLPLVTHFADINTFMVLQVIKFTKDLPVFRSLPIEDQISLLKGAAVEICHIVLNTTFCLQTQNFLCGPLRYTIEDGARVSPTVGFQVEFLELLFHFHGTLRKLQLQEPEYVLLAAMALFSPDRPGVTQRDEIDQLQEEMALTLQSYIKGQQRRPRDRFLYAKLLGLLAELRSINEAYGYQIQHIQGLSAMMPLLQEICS
Sequence of Luciferin 4-monooxygenase (Photinus pyralis) (P08659 whole entry, looked up): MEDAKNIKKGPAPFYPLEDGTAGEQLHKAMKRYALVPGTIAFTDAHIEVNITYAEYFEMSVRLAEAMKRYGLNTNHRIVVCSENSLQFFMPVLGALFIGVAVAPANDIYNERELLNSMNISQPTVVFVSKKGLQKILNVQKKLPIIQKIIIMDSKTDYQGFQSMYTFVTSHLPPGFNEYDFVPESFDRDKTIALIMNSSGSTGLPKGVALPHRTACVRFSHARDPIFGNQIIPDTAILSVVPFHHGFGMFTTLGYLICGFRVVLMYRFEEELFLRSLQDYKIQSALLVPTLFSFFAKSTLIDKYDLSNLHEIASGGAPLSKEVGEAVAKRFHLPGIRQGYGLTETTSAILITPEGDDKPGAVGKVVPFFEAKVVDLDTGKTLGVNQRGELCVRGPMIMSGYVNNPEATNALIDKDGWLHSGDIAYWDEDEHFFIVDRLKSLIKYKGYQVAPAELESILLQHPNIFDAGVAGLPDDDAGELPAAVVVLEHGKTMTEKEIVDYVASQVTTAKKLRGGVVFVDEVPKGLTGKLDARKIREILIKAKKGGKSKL
Sequence of Thyrotropin receptor (Homo sapiens) (P16473 whole entry, looked up): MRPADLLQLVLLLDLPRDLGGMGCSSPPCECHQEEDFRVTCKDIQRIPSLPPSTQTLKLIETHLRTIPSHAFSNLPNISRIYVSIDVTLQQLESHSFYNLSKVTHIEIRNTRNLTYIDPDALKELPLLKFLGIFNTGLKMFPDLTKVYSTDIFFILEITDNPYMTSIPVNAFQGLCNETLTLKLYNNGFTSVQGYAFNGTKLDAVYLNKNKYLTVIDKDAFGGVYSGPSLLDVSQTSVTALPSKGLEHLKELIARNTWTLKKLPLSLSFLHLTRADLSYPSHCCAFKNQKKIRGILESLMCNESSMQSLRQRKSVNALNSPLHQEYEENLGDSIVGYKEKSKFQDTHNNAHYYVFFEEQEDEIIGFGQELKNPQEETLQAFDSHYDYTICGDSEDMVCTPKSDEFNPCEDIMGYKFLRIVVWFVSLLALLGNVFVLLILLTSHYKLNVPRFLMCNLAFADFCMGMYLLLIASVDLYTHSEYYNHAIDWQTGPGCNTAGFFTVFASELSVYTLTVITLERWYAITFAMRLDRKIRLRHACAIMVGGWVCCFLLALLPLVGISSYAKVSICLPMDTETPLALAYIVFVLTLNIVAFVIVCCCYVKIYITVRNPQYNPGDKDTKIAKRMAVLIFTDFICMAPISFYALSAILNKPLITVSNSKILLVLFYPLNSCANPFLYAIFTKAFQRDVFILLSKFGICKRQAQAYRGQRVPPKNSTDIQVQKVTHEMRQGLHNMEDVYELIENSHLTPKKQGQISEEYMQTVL

As for `COC(=O)Nc1nc2ccc(C(=O)c3cccs3)cc2[nH]1`, the Potency in assay [1] was 1.96 µM (active); in assay [2], 15.5 µM (active); in assay [3], 11.9 µM (active); in [7], 3.35 µM (active); in assay [14], 0.169 µM (active). For the same molecule, the Potency result in assay [4], in [5], in assay [6], in assay [8], in assay [10] and in assay [11] was “inactive” throughout. Moreover, the Potency entry in [13] and in assay [15] was “inactive” each time. The result in [9] was inactive. Besides, in assay [12], the activity change, positive = activation was -4.13% [at 42.5 µM].
On to `CC1=CC(=O)CC(C)(C)C1(O)/C=C/C(C)=C\C(=O)O` (stereo not drawn), for which the Potency entry in assay [16], in assay [2], in [3], in [17], in [4] and in assay [18] was “inactive” throughout. In addition, the Potency entry in [5], in assay [6], in assay [7], in assay [8], in assay [19] and in assay [20] was “inactive” each time. The Potency entry in assay [10], in assay [11], in [13], in [14] and in assay [15] was “inactive” each time. Moreover, in assay [9], the call was inactive. For the same molecule, the activity change, positive = activation in assay [12] was 4.36%.
With `Cc1cc2nc3ccc(=[N+](C)C)cc-3sc2cc1N`, the Potency in assay [16] was 2.66 µM (active); in [2], 9.77 µM (active); in assay [3], 21.1 µM (active); in assay [17], 10.6 µM (active); in assay [18] it was 8.41 µM (active); in assay [5], 13.3 µM (active). The Potency in [6] was 2.66 µM (active); in assay [19], 5.35 µM (active); in assay [10], 24.7 µM (active); in [11] it was 0.531 µM (active); in assay [13], 16.9 µM (active); in assay [14], 2.39 µM (active). Also, the Potency result in [4] and in assay [7] was “inactive” in each case. Further, the result in [9] was inactive.
`CCNC(=O)N1CCN(CCCC(c2ccc(F)cc2)c2ccc(F)cc2)CC1`: the Potency result in assay [1], in assay [2], in [19], in assay [20], in assay [10] and in assay [13] was “inactive” throughout. For the same molecule, in assay [15], the Potency entry was “inactive”. Moreover, the Potency is 21.1 µM (active) in assay [17], 7.5 µM (active) in assay [11] and 16.9 µM (active) in assay [14]. Besides, the activity change, positive = activation in [12] was -50.1% [at 42.5 µM].
`COC(OC)(C(=O)c1ccccc1)c1ccccc1`: the Potency entry in assay [16], in assay [2], in assay [3], in assay [17], in [4] and in assay [5] was “inactive” throughout. Further, the Potency entry in [6], in assay [7], in assay [8], in assay [19], in [20] and in assay [11] was “inactive” each time. In addition, the Potency entry in assay [13], in assay [14] and in assay [15] was “inactive” each time. Moreover, in assay [18], the Potency is 15.3 µM (active). In addition, in [9], the molecule was called inactive.
As for `Cc1nc2ccccn2c(=O)c1CCN1CCC(C(=O)c2ccc(F)cc2)CC1`, the Potency result in assay [1], in assay [16], in [2], in assay [3], in assay [17] and in [18] was “inactive” each time. The Potency entry in assay [5], in assay [19], in assay [20], in assay [10], in assay [13] and in assay [15] was “inactive” each time. The Potency in assay [14] was 7.56 µM (active).
As for `CCOC(=O)c1ccccc1OC`, the Potency result in assay [16], in [2], in assay [3], in assay [17], in [4] and in [18] was “inactive” each time. The Potency result in assay [5], in assay [6], in assay [7], in assay [8], in [19] and in [20] was “inactive” each time. For the same molecule, the Potency entry in assay [10], in assay [11], in [13], in [14] and in [15] was “inactive” each time. For the same molecule, the call in assay [9] was inactive.
